# Test results published in PMC8384837, “Expanding the binding specificity for RNA recognition by a PUF domain”.
# Positions count from the first letter of the chain named.
# Experiments:
# Experiment in all cases: yeast three-hybrid, YBZ-1, SC-Leu-His + 0.5 mM 3-AT, 4 days
# Settings in all cases: tags: N-Gal4 AD-HA kept; label: inside an RPR1-promoter hybrid RNA with tandem MS2 sites; ssRNA
# [1] = target: PUM1 PUF domain R4-WFS (Homo sapiens, UniProt Q14671 828-1176, N971W;H972F;Q975S)
# How it was run: (§1)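 Pumilio-1 PUF domain libraries, randomized (NNK) at the three base-contacting residues of each repeat, were co-expressed with matching RNA elements from a centromeric plasmid in strain YBZ-1 (LexA–MS2 coat fusion, HIS3 reporter). Transformants were plated on SC-Leu (input) and SC-Leu-His + 0.5 mM 3-AT (selection) for four days, and repeat regions were PCR-amplified and Illumina-sequenced. The interaction score is the log2 change in variant frequency from input to selection, with pseudocount 1 where absent.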
# [2] = target: PUM1 PUF domain R4-GNH (Homo sapiens, UniProt Q14671 828-1176, N971G;H972N;Q975H)
# How it was run: as §1
# [3] = target: PUM1 PUF domain R1-QRR (Homo sapiens, UniProt Q14671 828-1176, S863Q;Q867R)
# How it was run: as §1
# [4] = target: PUM1 PUF domain R1-VKR (Homo sapiens, UniProt Q14671 828-1176, S863V;R864K;Q867R)
# How it was run: as §1
# [5] = target: PUM1 PUF domain R1-QIR (Homo sapiens, UniProt Q14671 828-1176, S863Q;R864I;Q867R)
# How it was run: as §1
# [6] = target: PUM1 PUF domain R5-RPC (Homo sapiens, UniProt Q14671 828-1176, C1007R;R1008P;Q1011C)
# How it was run: as §1
# [7] = target: PUM1 PUF domain R7-RCK (Homo sapiens, UniProt Q14671 828-1176, S1079R;N1080C;E1083K)
# How it was run: as §1
# [8] = target: PUM1 PUF domain R1-RKV (Homo sapiens, UniProt Q14671 828-1176, S863R;R864K;Q867V)
# How it was run: as §1
# [9] = target: PUM1 PUF domain R4-APN (Homo sapiens, UniProt Q14671 828-1176, N971A;H972P;Q975N)
# How it was run: as §1
# [10] = target: PUM1 PUF domain R1-KMR (Homo sapiens, UniProt Q14671 828-1176, S863K;R864M;Q867R)
# How it was run: as §1
# [11] = target: PUM1 PUF domain R3-GYV (Homo sapiens, UniProt Q14671 828-1176, C935G;R936Y;Q939V)
# How it was run: as §1
# [12] = target: T1, PUM1 PUF domain R6-MFS (Homo sapiens, UniProt Q14671 828-1176, N1043M;Y1044F;Q1047S)
# T1 sequence: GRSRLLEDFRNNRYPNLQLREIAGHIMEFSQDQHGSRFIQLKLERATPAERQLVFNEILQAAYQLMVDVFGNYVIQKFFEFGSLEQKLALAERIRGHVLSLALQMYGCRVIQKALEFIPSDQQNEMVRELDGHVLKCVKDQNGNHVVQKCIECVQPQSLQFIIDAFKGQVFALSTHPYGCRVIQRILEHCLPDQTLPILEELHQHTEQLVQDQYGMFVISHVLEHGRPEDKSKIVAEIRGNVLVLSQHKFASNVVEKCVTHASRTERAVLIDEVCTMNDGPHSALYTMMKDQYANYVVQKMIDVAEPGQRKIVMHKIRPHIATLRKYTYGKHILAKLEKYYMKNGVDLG
# How it was run: as §1
# [13] = target: PUM1 PUF domain R8-HYR (Homo sapiens, UniProt Q14671 828-1176, N1122H;Q1126R)
# How it was run: as §1
# [14] = target: PUM1 PUF domain R8-KWV (Homo sapiens, UniProt Q14671 828-1176, N1122K;Y1123W;Q1126V)
# How it was run: as §1
# [15] = target: PUM1 PUF domain R3-GWP (Homo sapiens, UniProt Q14671 828-1176, C935G;R936W;Q939P)
# How it was run: as §1
# [16] = target: PUM1 PUF domain R3-ARI (Homo sapiens, UniProt Q14671 828-1176, C935A;Q939I)
# How it was run: as §1
# [17] = target: T2, PUM1 PUF domain R6-TWG (Homo sapiens, UniProt Q14671 828-1176, N1043T;Y1044W;Q1047G)
# T2 sequence: T1 sequence with M216T, F217W, S220G
# How it was run: as §1
# [18] = target: PUM1 PUF domain R3-EWV (Homo sapiens, UniProt Q14671 828-1176, C935E;R936W;Q939V)
# How it was run: as §1
# [19] = target: PUM1 PUF domain R8-RWF (Homo sapiens, UniProt Q14671 828-1176, N1122R;Y1123W;Q1126F)
# How it was run: as §1
# [20] = target: PUM1 PUF domain R3-YCG (Homo sapiens, UniProt Q14671 828-1176, C935Y;R936C;Q939G)
# How it was run: as §1
sequence,measurement,setting,value
GGCUAGAACUAGUGGAUCCCCCGGCGCCCGGCGGCUCGAGCCCGGGUAAGUGUAUAUAGUCUGCAUGCCGCCGGGCGCCAUGCCUGCAGGUCGACUCUAGAAAACAUG,binding signal,[1],3.06 log2 enrichment (interaction score)
same,binding signal,[2],3.07 log2 enrichment (interaction score)
GGCUAGAACUAGUGGAUCCCCCGGCGCCCGGCGGCUCGAGCCCGGGUAAGUGUAAAUCGUCUGCAUGCCGCCGGGCGCCAUGCCUGCAGGUCGACUCUAGAAAACAUG,binding signal,[3],5.33 log2 enrichment (interaction score)
same,binding signal,[4],3.48 log2 enrichment (interaction score)
same,binding signal,[5],3.53 log2 enrichment (interaction score)
GGCUAGAACUAGUGGAUCCCCCGGCGCCCGGCGGCUCGAGCCCGGGUAAGUGUUAAUAGUCUGCAUGCCGCCGGGCGCCAUGCCUGCAGGUCGACUCUAGAAAACAUG,binding signal,[6],2.17 log2 enrichment (interaction score)
GGCUAGAACUAGUGGAUCCCCCGGCGCCCGGCGGCUCGAGCCCGGGUAAGUAUAAAUAGUCUGCAUGCCGCCGGGCGCCAUGCCUGCAGGUCGACUCUAGAAAACAUG,binding signal,[7],2.31 log2 enrichment (interaction score)
GGCUAGAACUAGUGGAUCCCCCGGCGCCCGGCGGCUCGAGCCCGGGUAAGUGUAAAUGGUCUGCAUGCCGCCGGGCGCCAUGCCUGCAGGUCGACUCUAGAAAACAUG,binding signal,[4],0.84 log2 enrichment (interaction score)
same,binding signal,[8],0.48 log2 enrichment (interaction score)
GGCUAGAACUAGUGGAUCCCCCGGCGCCCGGCGGCUCGAGCCCGGGUAAGUGUACAUAGUCUGCAUGCCGCCGGGCGCCAUGCCUGCAGGUCGACUCUAGAAAACAUG,binding signal,[9],1.7 log2 enrichment (interaction score)
GGCUAGAACUAGUGGAUCCCCCGGCGCCCGGCGGCUCGAGCCCGGGUAAGUGUAAAUUGUCUGCAUGCCGCCGGGCGCCAUGCCUGCAGGUCGACUCUAGAAAACAUG,binding signal,[10],6.29 log2 enrichment (interaction score)
same,binding signal,[3],1.96 log2 enrichment (interaction score)
same,binding signal,[4],1.61 log2 enrichment (interaction score)
same,binding signal,[8],3.41 log2 enrichment (interaction score)
GGCUAGAACUAGUGGAUCCCCCGGCGCCCGGCGGCUCGAGCCCGGGUAAGUGUCAAUAGUCUGCAUGCCGCCGGGCGCCAUGCCUGCAGGUCGACUCUAGAAAACAUG,binding signal,[6],1.49 log2 enrichment (interaction score)
GGCUAGAACUAGUGGAUCCCCCGGCGCCCGGCGGCUCGAGCCCGGGUAAGUGUAAAUAGUCUGCAUGCCGCCGGGCGCCAUGCCUGCAGGUCGACUCUAGAAAACAUG,binding signal,[11],3.26 log2 enrichment (interaction score)
same,binding signal,[12],3 log2 enrichment (interaction score)
same,binding signal,[13],2.29 log2 enrichment (interaction score)
same,binding signal,[14],5.94 log2 enrichment (interaction score)
same,binding signal,[9],4.29 log2 enrichment (interaction score)
same,binding signal,[15],6.69 log2 enrichment (interaction score)
same,binding signal,[16],4.45 log2 enrichment (interaction score)
same,binding signal,[17],3.96 log2 enrichment (interaction score)
GGCUAGAACUAGUGGAUCCCCCGGCGCCCGGCGGCUCGAGCCCGGGUAAGUGUAAUUAGUCUGCAUGCCGCCGGGCGCCAUGCCUGCAGGUCGACUCUAGAAAACAUG,binding signal,[18],2.82 log2 enrichment (interaction score)
same,binding signal,[15],4.22 log2 enrichment (interaction score)
same,binding signal,[16],2.15 log2 enrichment (interaction score)
GGCUAGAACUAGUGGAUCCCCCGGCGCCCGGCGGCUCGAGCCCGGGUAAGCGUAAAUAGUCUGCAUGCCGCCGGGCGCCAUGCCUGCAGGUCGACUCUAGAAAACAUG,binding signal,[14],5.88 log2 enrichment (interaction score)
same,binding signal,[19],5.22 log2 enrichment (interaction score)
GGCUAGAACUAGUGGAUCCCCCGGCGCCCGGCGGCUCGAGCCCGGGUAAGUGUAAGUAGUCUGCAUGCCGCCGGGCGCCAUGCCUGCAGGUCGACUCUAGAAAACAUG,binding signal,[18],2.9 log2 enrichment (interaction score)
same,binding signal,[20],4.58 log2 enrichment (interaction score)
same,binding signal,[15],5.41 log2 enrichment (interaction score)
GGCUAGAACUAGUGGAUCCCCCGGCGCCCGGCGGCUCGAGCCCGGGUAAGUCUAAAUAGUCUGCAUGCCGCCGGGCGCCAUGCCUGCAGGUCGACUCUAGAAAACAUG,binding signal,[7],4.15 log2 enrichment (interaction score)
